Reference: article PMC4336329 (PLoS ONE, 2015)
In all, about 310,000 compounds went through this assay and about 14,000 (4.5%) showed an effect of 50% or more. The effect is printed as a negative number. What follows is part of a selection rich in strong results, with near analogues and random picks from the rest.

target: human ether-à-go-go-related gene (hERG) potassium channel (human, UniProt Q12809); assay: primary screen, population patch clamp on CHO cells stably expressing hERG; higher = less effect of the substance
Sequence (Q12809 whole entry, looked up): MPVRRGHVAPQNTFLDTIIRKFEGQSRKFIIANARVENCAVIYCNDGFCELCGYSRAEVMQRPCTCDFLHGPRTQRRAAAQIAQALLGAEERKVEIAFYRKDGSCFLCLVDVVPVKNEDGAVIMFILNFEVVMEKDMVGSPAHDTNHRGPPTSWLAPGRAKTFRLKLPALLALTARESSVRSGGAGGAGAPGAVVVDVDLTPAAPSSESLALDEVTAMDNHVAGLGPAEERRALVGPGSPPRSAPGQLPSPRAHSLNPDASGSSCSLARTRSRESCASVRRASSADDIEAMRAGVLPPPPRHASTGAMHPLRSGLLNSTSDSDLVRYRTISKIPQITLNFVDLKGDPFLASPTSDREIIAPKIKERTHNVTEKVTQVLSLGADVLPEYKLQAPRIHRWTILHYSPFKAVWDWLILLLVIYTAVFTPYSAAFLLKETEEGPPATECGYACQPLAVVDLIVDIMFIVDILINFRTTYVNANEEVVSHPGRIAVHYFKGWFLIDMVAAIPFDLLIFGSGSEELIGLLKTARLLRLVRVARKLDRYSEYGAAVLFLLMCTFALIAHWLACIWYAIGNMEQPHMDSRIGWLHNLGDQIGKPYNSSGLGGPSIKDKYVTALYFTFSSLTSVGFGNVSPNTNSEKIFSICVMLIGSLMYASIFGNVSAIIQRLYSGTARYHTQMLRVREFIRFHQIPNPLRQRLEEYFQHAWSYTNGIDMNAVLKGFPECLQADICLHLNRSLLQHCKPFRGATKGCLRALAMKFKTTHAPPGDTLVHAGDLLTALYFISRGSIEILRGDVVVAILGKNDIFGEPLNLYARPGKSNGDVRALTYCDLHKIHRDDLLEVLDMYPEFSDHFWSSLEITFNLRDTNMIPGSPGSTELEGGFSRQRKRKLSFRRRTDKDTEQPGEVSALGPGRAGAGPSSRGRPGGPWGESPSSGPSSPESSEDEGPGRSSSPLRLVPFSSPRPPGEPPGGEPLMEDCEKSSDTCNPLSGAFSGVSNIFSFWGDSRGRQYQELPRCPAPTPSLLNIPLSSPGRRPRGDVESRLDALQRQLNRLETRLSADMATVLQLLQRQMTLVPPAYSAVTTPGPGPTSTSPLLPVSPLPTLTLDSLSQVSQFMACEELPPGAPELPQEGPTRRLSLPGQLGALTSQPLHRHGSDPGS
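Also: peak tail current of the secondary pulse compared with the same well before compound.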

Point of comparison: `Cc1cccc(/C=N/NC(=O)C2CCCNC2=O)c1` (centres unmarked), “hERG current change (%, negative = inhibition) at 10uM” value 19%. Against it:
- O=C(Oc1ccc2c3c(c(=O)oc2c1)CCCC3)c1cccs1 — lower, -4.43%
- O=C(c1ccc(-c2ccccc2)c(F)c1)C1CCCN(CCO)C1 (centres unmarked) — lower, -44.8%
- CCn1cc(CN2CCCC(C(=O)c3ccc(-c4ccccc4)cc3)C2)cn1 (centres unmarked) — lower, -59.1%
- COCC(=O)N1CCCC(C(=O)c2ccc(-c3ccccc3)c(F)c2)C1 (centres unmarked) — lower, -23.3%
- O=C(c1ccc(-c2ccccc2)c(F)c1)C1CCCN(C(=O)c2cncs2)C1 (centres unmarked) — lower, -18.4%
- Cn1cc(CN2CCCC(C(=O)c3ccc(-c4ccccc4)cc3)C2)cn1 (centres unmarked) — lower, -34.4%
- O=C(c1ccc(-c2ccccc2)c(F)c1)C1CCCN(CCCn2cccn2)C1 (centres unmarked) — lower, -69.6%
- CCC(=O)N1CCCC(C(=O)c2ccc(-c3ccccc3)cc2)C1 (centres unmarked) — lower, -19%
- CC(=O)NCC(=O)N1CCCC(C(=O)c2ccc(-c3ccccc3)c(F)c2)C1 (centres unmarked) — lower, -25.1%
- CCn1cc(CN2CCCC(C(=O)c3ccc(-c4ccccc4)c(F)c3)C2)cn1 (centres unmarked) — lower, -57.6%
- NC(=O)CSc1nc2scc(-c3ccc(Cl)cc3)c2c(=O)n1Cc1ccccc1 — higher, 33.1%
- O=[N+]([O-])c1ccc(N2CCN(S(=O)(=O)c3ccccc3[N+](=O)[O-])CC2)cc1NCc1cccnc1 — lower, -8.91%
- Cc1ccccc1OCC(=O)N/N=C/c1cccc(Oc2ccc([N+](=O)[O-])cc2[N+](=O)[O-])c1 — lower, 5.59%
- CCn1cc(C(=O)NCCc2ccccc2)c(=O)c2cc(S(=O)(=O)N(C)C)ccc21 — lower, 7.05%
- O=C(NCCc1csc(-c2cccnc2)n1)c1cccc(Cl)c1 — lower, -17.7%
- CC1CCN(c2ccc(C(=O)O)cc2)CC1 — lower, 2.86%
- COc1ccc(/C=C/C(=O)NCC(=O)N2CCC(N(C)CCN3CCOCC3)CC2)cc1OC — lower, 14.7%
- O=C(/C=C/c1cccc(Cl)c1)NCCN1CCOCC1 — lower, -14.7%
- CC1CCCCC1N(C)C1CCN(C(=O)CNC(=O)/C=C/c2cccc(Cl)c2)CC1 (centres unmarked) — lower, -73.6%
- CN(C)C(CNC(=O)/C=C/c1cccc(Cl)c1)c1ccccc1 (centres unmarked) — lower, -19.2%
- COc1ccccc1/C=C/C(=O)NC(=S)N(C)C1CCCCC1 — lower, 1.35%
- Cc1ccccc1/C=C/C(=O)NCC(=O)N1CCC(N(C)C2CCCCC2C)CC1 (centres unmarked) — lower, -72.1%
- CC1CCN(C(=O)CNC(=O)Cc2ccccc2)CC1 — lower, 9.53%
- CCOc1ccc(C(=O)NCC(=O)N2CCC(C)CC2)cc1OCC — lower, 3.68%
- CCOc1ccccc1/C=C/C(=O)NCC(=O)N1CCC(N(C)C2CCCCC2C)CC1 (centres unmarked) — lower, -54.7%
- O=C(Nc1ccc(S(=O)(=O)NCC2CCCO2)cc1)C1CC(=O)N(c2ccccc2)C1 (centres unmarked) — lower, 3.16%
- O=C(NCCCn1ccnc1)c1cn(Cc2ccc(F)cc2)nn1 — lower, -9.7%
- COc1ccc(C(C)=O)cc1COC(=O)CNC(=O)c1cc(C)cc(C)c1 — lower, -11.7%
- Cn1c(O)c(C(=Nc2ccccc2)SCc2ccccc2Cl)c(=O)n(C)c1=O — higher, 21.5%
- CC(/C=C1\SC(=Nc2cccnc2)NC1=O)=C\c1ccccc1 — lower, 8.95%
- CC(=O)NC(Cc1ccccc1C)C(=O)NC1CCN(c2ncccc2[N+](=O)[O-])CC1 (centres unmarked) — lower, -1.73%
- O=C(O)C(=O)O.c1ccc(COc2cccc(CN3CCCCC3)c2)cc1 — lower, -19.2%
- Clc1ccc(OCCCN2CCCC2)cc1Cl.O=C(O)C(=O)O — lower, -67.7%
- Cc1cc(OCC(=O)N2CCCC2)ccc1Cl — lower, -0.71%
- Cc1cc(OCCCCCN2CCCC2)ccc1Cl.O=C(O)C(=O)O — lower, -77.2%
- Cc1cc(OCCCN2CCCC2)ccc1Cl — lower, -42.9%
- CN1CCN(CCOc2ccc(Cl)c(Cl)c2)CC1.O=C(O)C(=O)O — lower, -22.3%
- O=C(NCCCOc1cccc(CN2CCCCC2)c1)c1ccc(Cl)c(Cl)c1.O=C(O)C(=O)O — lower, -60.8%
- Clc1ccc(OCCN2CCCCC2)cc1Cl.O=C(O)C(=O)O — lower, -42.1%
- CC(=O)OCC(=O)NCCCOc1cccc(CN2CCCCC2)c1.Cl — lower, -2.29%
- CC(=O)Nc1scc(-c2ccccc2)[n+]1-c1ccc(C)cc1.[Br-] — lower, 1.06%
- O=C(CCCNC(=O)c1ccc(Cl)cc1)Nc1ccc(F)c(S(=O)(=O)N2CCOCC2)c1 — lower, -33.6%
- C/C(N)=C(/C#N)C(=O)COC(=O)c1cccc2ccccc12 — lower, -8.17%
